Consider 7 sequences from the supplement of paper PMC6555819.

Test in all cases: PBM binding z-score (relative to random genomic background probes); higher = stronger binding; sequences stand for … in GC…GCGATTGACAGCGTAGAATGAAGG
Test [1] deals with FXR:RXRa (NR concentration 270 nM, RXRa partner concentration 90 nM). The method in brief:
(§1)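 Random background probes are the reference for binding z-scores. These scores derive from regression-normalized fluorescence on custom Agilent 4×180K protein-binding microarrays incubated 1 h with ligand-free nuclear receptor dimers. Binding was detected with antibodies against each partner (one per run).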

Test [2] relates to LXRa:RXRa (NR concentration 270 nM, RXRa partner concentration 90 nM). The method in brief:
as §1

For test [3], the system named is LXRa homodimer (NR concentration 270 nM). In a few lines: as §1
In test [4] the test system is LXRb:RXRa (NR concentration 270 nM, RXRa partner concentration 90 nM). The method in brief:
as §1

The test system of test [5] is LXRb homodimer (NR concentration 270 nM). The method in brief:
as §1

The test system of test [6] is PPARa:RXRa (NR concentration 270 nM, RXRa partner concentration 90 nM). In a few lines:
as §1

Test [7] deals with PPARg:RXRa (NR concentration 180 nM, RXRa partner concentration 90 nM). The method in brief: as §1
The test system of test [8] is PPARg:RXRa 270nM:90nM, anti-RXR (NR concentration 270 nM, RXRa partner concentration 90 nM). In a few lines: as §1
For test [9], the system named is PPARg:RXRa 30nM:10nM, anti-RXR (NR concentration 30 nM, RXRa partner concentration 10 nM). In a few lines: as §1
The subject of test [10] is PPARg:RXRa 90nM:30nM, anti-RXR (NR concentration 90 nM, RXRa partner concentration 30 nM). The method in brief: as §1
Test [11] concerns PPARg:RXRa DBDmut IVT, anti-RXR (DBD mutation: RXRa K156A/R161A, NR concentration 270 nM, RXRa partner concentration 90 nM). The method in brief:
as §1

Test [12] deals with PPARg:RXRa IVT, anti-PPARg (NR concentration 270 nM, RXRa partner concentration 90 nM). In a few lines: as §1
Test [13] has as its system PPARg DBDmut:RXRa IVT, anti-PPARg (DBD mutation: PPARg1 K132A/R137A, NR concentration 270 nM, RXRa partner concentration 90 nM). The method in brief: as §1
Test [14] concerns PPARg DBDmut IVT, anti-PPARg (DBD mutation: PPARg1 K132A/R137A, NR concentration 270 nM). The method in brief: as §1
Test [15] relates to PPARg homodimer (NR concentration 180 nM). The method in brief:
as §1

Test [16] concerns PXR:RXRa (NR concentration 270 nM, RXRa partner concentration 90 nM). The method in brief:
as §1

Test [17] concerns PXR homodimer (NR concentration 270 nM). The method in brief: as §1
In test [18] the test system is RARa:RXR (NR concentration 270 nM, RXRa partner concentration 90 nM). The method in brief: as §1
The test system of test [19] is RARa homodimer (NR concentration 270 nM). In a few lines: as §1
Test [20] has as its system RARb:RXRa (NR concentration 270 nM, RXRa partner concentration 90 nM). In a few lines: as §1

In the case of AGAATGAGATTATTAAGATCAGGGAATTGCGGTC, the PBM binding z-score was -1.55 in test [1]; -0.864 in test [2]; -0.323 in test [3]; -0.702 in [4]; -0.452 in test [5]; -0.715 in test [6]. Also, the PBM binding z-score in test [7] is 0.449; in test [8] it was -0.292; in test [9], -0.0999; in test [10] it was -0.261; in [11] it was -0.986; in test [12] it was 0.00075. Moreover, the PBM binding z-score in [13] was 0.944; in test [14], 0.0181; in test [15], -0.475; in [16], -0.605; in test [17], -0.339; in test [18] it was -0.5. Also, the PBM binding z-score in test [19] is 0.637; in [20], -0.639.
TTACCAAGCTGAAGGTCGTTGATCCCTCTGTAGA: the PBM binding z-score in test [1] is 1.61; in [2], 1.68; in test [3], -0.245; in test [4] it was 1.04; in test [5], -0.907; in [6], 1.03. Besides, the PBM binding z-score in test [7] was 0.527; in [8], 2.36; in [9], 0.492; in [10] it was 1.8; in test [11], -0.256; in test [12], -0.224. The PBM binding z-score in [13] is -1.71; in [14] it was -1.67; in test [15], -0.217; in test [16], 1; in test [17], -0.159; in test [18], 0.87. Further, the PBM binding z-score in test [19] was -1.08; in test [20], 0.656.
As to CGTCCAAGGTCATAGGCGGTCAGTGAAGACAGAT, the PBM binding z-score in test [1] was 7.45; in test [2], 6.83; in test [3], 2.89; in test [4] it was 4.79; in test [5], 0.324; in test [6], 5.55. The PBM binding z-score was 4.7 in [7]; 5.18 in test [8]; 1.82 in test [9]; 3.6 in test [10]; 2.93 in test [11]; 3.58 in test [12]. Further, the PBM binding z-score is -0.0996 in [13]; 0.332 in test [14]; 2.85 in [15]; 5.12 in test [16]; 1.57 in [17]; 4.75 in [18]. The figures for the PBM binding z-score in test [19] and in [20] were 1.15 and 4.94, respectively.
Regarding ATCGAAAGGTCGCCGAGGTGAGTATACACCGTTT, the PBM binding z-score worked out at 5.1 in test [1]; 3.88 in test [2]; 0.0507 in [3]; 3.11 in test [4]; 0.601 in [5]; 5.12 in [6]. The PBM binding z-score in [7] worked out at 3.84; in test [8], 4.39; in test [9] it was 1.55; in test [10] it was 2.85; in [11], 0.699; in [12], 2.7. The PBM binding z-score in test [13] came out at 1.2; in test [14], 0.615; in [15] it was 1.79; in [16], 3.34; in test [17], 0.6; in [18], 4.03. The PBM binding z-score in test [19] was determined as 0.336; in test [20], 4.25.
For the sequence AGAACGAGGGGACGCTGAGTTGATAGCAGAGTAG, the PBM binding z-score is -0.308 in test [1]; -0.353 in [2]; -0.679 in test [3]; -0.522 in test [4]; -0.449 in test [5]; -0.232 in [6]. In addition, the PBM binding z-score in test [7] was 0.607; in test [8], 0.0813; in [9], -0.0641; in test [10], -0.258; in test [11], 1.17; in test [12] it was 0.723. The PBM binding z-score in [13] is 0.599; in test [14] it was 0.498; in test [15] it was -0.427; in test [16] it was -0.245; in test [17], 0.132; in test [18] it was -0.589. Also, the results for the PBM binding z-score in test [19] and in test [20] were -0.633 and 0.334, respectively.
With CGTCCAAGGTCAGCAGGACAGTGAAAGCGACGTG, the PBM binding z-score in test [1] was 5.11; in [2], 3; in test [3] it was -0.143; in [4], 2.24; in test [5] it was -0.588; in test [6], 4.36. The PBM binding z-score amounted to 2.83 in test [7]; 3.16 in [8]; 0.274 in [9]; 2.07 in [10]; 2.27 in test [11]; 2.58 in test [12]. In addition, the PBM binding z-score in [13] is 0.502; in test [14], -0.859; in test [15] it was 1.75; in test [16], 2.27; in test [17], 0.176; in [18], 2.92. For the same sequence, the PBM binding z-score in test [19] was 0.175; in test [20] it was 5.17.
On to CCTCGGAGAACAGAAGGTCAGAGCTGTCCGCTTT, for which the PBM binding z-score in test [1] was 1.13; in test [2], 1.7; in test [3], 0.757; in test [4], 1.3; in [5], -0.0418; in [6], 1.85. Further, the PBM binding z-score is -0.162 in [7]; 0.587 in test [8]; -0.776 in [9]; 0.369 in test [10]; 0.0999 in test [11]; -0.304 in test [12]. In addition, the PBM binding z-score in test [13] was -1.44; in test [14] it was -1.47; in test [15], 1.67; in test [16] it was 1.44; in test [17], 0.0963; in [18] it was 1.92. The PBM binding z-score in [19] worked out at 0.634; in test [20], 2.42.
